# Data from article PMC4336329 (PLoS ONE, 2015).
# Among all 310,000 compounds or so, about 14,000 (4.5%) showed an effect of 50% or more. The effect is printed as a negative number. Only a selection was taken, and strong results are over-represented in it overall.
# Target: human ether-à-go-go-related gene (hERG) potassium channel (human, UniProt Q12809)
# Assay: primary screen, population patch clamp on CHO cells stably expressing hERG; higher = less effect of the substance
# 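Note: peak tail current of the secondary pulse compared with the same well before compound.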
# human ether-à-go-go-related gene (hERG) potassium channel, sequence (Q12809 whole entry, looked up): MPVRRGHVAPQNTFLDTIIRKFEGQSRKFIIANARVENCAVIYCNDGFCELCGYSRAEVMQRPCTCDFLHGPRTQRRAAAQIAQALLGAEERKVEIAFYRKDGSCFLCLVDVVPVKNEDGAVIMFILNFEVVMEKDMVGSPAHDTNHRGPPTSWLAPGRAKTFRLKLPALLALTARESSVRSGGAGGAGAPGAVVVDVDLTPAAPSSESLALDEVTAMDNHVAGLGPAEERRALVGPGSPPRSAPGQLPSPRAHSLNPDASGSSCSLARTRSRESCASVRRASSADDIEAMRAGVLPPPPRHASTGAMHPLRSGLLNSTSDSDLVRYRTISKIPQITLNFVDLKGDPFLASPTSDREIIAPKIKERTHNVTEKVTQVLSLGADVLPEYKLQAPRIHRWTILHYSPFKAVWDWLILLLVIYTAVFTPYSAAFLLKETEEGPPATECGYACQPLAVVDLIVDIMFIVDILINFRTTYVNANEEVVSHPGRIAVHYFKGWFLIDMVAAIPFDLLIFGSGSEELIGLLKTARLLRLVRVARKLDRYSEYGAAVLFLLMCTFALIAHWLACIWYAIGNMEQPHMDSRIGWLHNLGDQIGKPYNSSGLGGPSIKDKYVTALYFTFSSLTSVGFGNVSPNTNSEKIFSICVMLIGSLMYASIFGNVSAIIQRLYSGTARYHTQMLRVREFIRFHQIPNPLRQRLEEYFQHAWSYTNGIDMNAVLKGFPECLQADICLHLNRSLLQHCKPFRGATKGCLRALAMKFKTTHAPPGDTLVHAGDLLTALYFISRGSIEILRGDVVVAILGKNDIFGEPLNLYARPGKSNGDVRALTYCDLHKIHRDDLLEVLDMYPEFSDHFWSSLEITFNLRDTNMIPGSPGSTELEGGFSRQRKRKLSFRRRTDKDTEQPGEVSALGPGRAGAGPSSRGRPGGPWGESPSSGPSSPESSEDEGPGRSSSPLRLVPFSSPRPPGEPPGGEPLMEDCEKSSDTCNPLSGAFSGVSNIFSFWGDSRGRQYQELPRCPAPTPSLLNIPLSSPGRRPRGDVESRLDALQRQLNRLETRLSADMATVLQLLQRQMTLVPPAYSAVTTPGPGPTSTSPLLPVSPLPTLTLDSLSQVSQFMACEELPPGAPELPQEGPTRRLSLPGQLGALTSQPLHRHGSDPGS
row,Compound,"hERG current change (%, negative = inhibition) at 10uM [%]"
1,CCN(CC)C(=S)Nc1ccc2nc3n(c(=O)c2c1)CCCCC3,-21.8
2,Cc1cc(C(F)(F)F)c2sc(N)nc2n1,5.61
3,CC(C)(C)OC(=O)NC(Cc1ccccc1)C(=O)O (stereo not drawn),-50.5
4,COc1ccc(OC)c(NC(=O)CSc2nnc(C3CCCCC3)n2N)c1,-17.4
5,Cc1ccc(C(=O)O/N=C(\N)Cc2ccc([N+](=O)[O-])cc2)c(Cl)c1,-46.3
6,CCOc1ccccc1N1CC(C(=O)N2CCc3ccccc3C2)CC1=O (stereo not drawn),-19.4
7,Cc1cccc(C(=O)N2CC3(C)CC2CC(C)(C)C3)c1 (stereo not drawn),0.368
8,O=C(NCCc1ccc(Cl)cc1)c1ccc(CNc2c(N3CCOCC3)c(=O)c2=O)cc1,25.7
9,NC(=O)CSc1nc2scc(-c3ccc(Cl)cc3)c2c(=O)n1Cc1ccccc1,33.1
10,COc1ccc(C(C#N)C2(C)OCCO2)cc1OC (stereo not drawn),-4.08
11,Cc1cc(C)c2nc(C(F)(F)F)c(C#N)c(N)c2c1,17.4
12,COC(=O)c1ccc(CN2CCN(Cc3ccccc3)C(CCO)C2)cc1 (stereo not drawn),-16.5
13,COCCNS(=O)(=O)c1cccc2cccnc12,11.6
14,CCn1c(SCC(=O)Nc2nncs2)nnc1-c1ccco1,17.2
15,Cc1cc(C)cc(Oc2c(C(F)(F)F)oc3cc(OCC(=O)O)ccc3c2=O)c1,4.25
16,C=CCn1c(COc2ccc(Cl)cc2)nnc1SCC(=O)N1CC(=O)Nc2ccccc21,-63.5
17,COc1ccc(CNC(=O)C2CCN(S(=O)(=O)c3cccnc3)CC2)cc1,12.9
18,O=C(Nc1ccc(CN2CCOCC2)cc1)c1ccc(Br)o1,1.56
19,CCCNC(=O)C(Cc1ccc(I)cc1)NC(=O)c1ccc(C#N)cc1 (stereo not drawn),8.48
20,C=CCc1cccc2cc(C(=O)NC)c(=O)oc12,-5.8
21,CCCC(=O)Nc1cccc(-c2cn3ccsc3n2)c1,-47.5
22,CC1(C)CC(=O)C2=C(C1)N(c1cccnc1)C(N)=C(C#N)C2c1cccs1 (stereo not drawn),-5.86
23,CC(=O)Nc1ccc(S(=O)(=O)NCc2ccccn2)cc1,9.6
24,CNC(=S)NC1CC2CCCC(C1)N2Cc1ccccc1OC (stereo not drawn),-10.1

row,Compound,"hERG current change (%, negative = inhibition) at 10uM [%]"
1,COc1cccc(C(=O)COC(=O)COc2c(C)cc(C)cc2C)c1,1.18
2,COCCN(Cc1ccccc1)C(=O)c1cccc(S(=O)(=O)N2CCCc3ccccc32)c1,-21.2
3,Cc1ccc(CNC(=O)CSc2nc3[nH]ncc3c(=O)[nH]2)cc1,4.89
4,Cc1ccc(C)c2c(N)c3c(nc12)CCCCC3.O=C(O)c1cncc(Br)c1,-88.4
5,CCN(CC)CCn1c(=N)n(CCO)c2ccccc21,5.99
6,Cc1cncn1CCc1nc2c3ccccc3nc(SCC(=O)Nc3cccc(Cl)c3)n2n1,-78.4
7,Cc1cccc(-c2ccc3ncnc(NCc4cccs4)c3c2)c1,-8.55
8,COc1ccc(/C=N/n2c(-c3n[nH]c4c3CCC4)n[nH]c2=S)c(OC)c1OC,20.7
9,COc1ccc(C2Nc3ccccc3C(=O)N2NS(=O)(=O)c2ccccc2)cc1OC (stereo not drawn),13.5
10,CCCc1cc(=O)oc2cc(C)cc(OCC(=O)NCc3ccncc3)c12,-69.5
11,Cc1ccc(NC(=S)NC2CCN(Cc3ccccc3)CC2)c(C)c1,-12.9
12,COc1cc(CNCc2ccccn2)ccc1OCc1ccc(Cl)c(Cl)c1.Cl,-51.2
13,COc1ccc(OC)c(NC(=O)CCNS(=O)(=O)c2cc(Br)cnc2N)c1,-14.9
14,CC(NC(=O)c1nn(C)c2c1CS(=O)(=O)c1ccccc1-2)c1ccccc1 (stereo not drawn),-13.1
15,COc1ccccc1NC(=O)c1sc2nc(N3CCOCC3)c3c(c2c1N)CCCC3,15.2
16,Cc1ccc(C(=O)N2CCCN(c3nc4cc5c(cc4cc3C#N)OCO5)CC2)cc1,-0.619
17,O=C(Nn1c(COc2ccccc2)nc2ccccc2c1=O)C(Cl)(Cl)Cl,9.26
18,Cc1cc(-c2ccc(C)c(S(=O)(=O)NCCCN(Cc3ccccc3)C(C)C)c2)on1,-36.9
19,Cc1cc(Cl)c(OCCCNCc2ccccc2)c(Br)c1.O=C(O)C(=O)O,-51.8
20,O=C(CSc1nc2ccccc2[nH]1)N1CCN(c2ccccc2)CC1,-0.235
21,COc1ccccc1NS(=O)(=O)c1ccc2oc(=S)[nH]c2c1,2.14
22,Cc1ccccc1/C=N\NC(=O)c1ccc(Cn2cccn2)o1,4.98
23,Cc1nn(Cc2ccc(Cl)cc2)c(Cl)c1/C=N/NC(=O)c1cccnc1,-45.2
24,O=C(Nc1ccc(C(=O)N2CCN(c3ccccn3)CC2)cc1)c1ccc(Br)o1,-66.7
